Data from PubChem BioAssay (NCI).
Compounds without any hit were thinned out: in the full panel of roughly 79,000, 15% have a hit. Activity calls are given as the source filed them. No stated cut-off is given here; in the data, active means growth inhibition above about 70%; inactive means the rest. Where a SMILES comes first, the peptide text is derived from it. The star is where a group is joined. Cbz = O=C(OCc1ccccc1)*

Assays:
[1] = NCI Yeast Anticancer Drug Screen. Data for the rad50 strain (AID 155);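 further: 0% = growth of vehicle-only cultures of the same strain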; details: S. cerevisiae rad50 strain growth inhibition; at 50.0 µM; stronger effect = higher value
Method in brief: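 Genetically altered yeast (DNA repair pathway); compound treatment; growth inhibition vs vehicle ctrl.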

[2] = NCI Yeast Anticancer Drug Screen. Data for the mec2-1 strain (AID 157); details: S. cerevisiae mec2-1 strain, at 50.0 µM, stronger effect = higher value
Method in brief: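 mec2-1 yeast strain, carrying an alteration in DNA damage repair or cell cycle control, was exposed to compounds; growth inhibition was measured relative to vehicle-treated controls.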

[3] = NCI Yeast Anticancer Drug Screen. Data for the sgs1 mgt1 strain (AID 161);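 further: 0% = growth of cultures given vehicle only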; details: S. cerevisiae sgs1 mgt1 strain, at 50.0 µM, stronger effect = higher value
Method in brief: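 Growth of a repair-deficient yeast mutant was monitored after compound treatment and expressed as inhibition relative to vehicle-treated cultures.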

[4] = NCI Yeast Anticancer Drug Screen. Data for the cln2 rad14 strain (AID 165);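 further: 0% = growth equal to vehicle treated cultures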; details: S. cerevisiae cln2 rad14 strain, at 50.0 µM, stronger effect = higher value
Method in brief: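 Yeast carrying cln2 and rad14 alterations (cell cycle control and DNA damage repair) were exposed to compounds. Growth inhibition was measured against vehicle-treated controls.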

[5] = NCI Yeast Anticancer Drug Screen. Data for the bub3 strain (AID 167); details: S. cerevisiae bub3 mutant strain, at 50.0 µM, stronger effect = higher value
Method in brief: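 Yeast carrying a defined mutation is treated with each compound, and growth is compared with that of vehicle-exposed cells to give inhibition.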

[6] = NCI Yeast Anticancer Drug Screen. Data for the mlh1 rad18 strain (AID 175); details: S. cerevisiae mlh1 rad18 strain growth inhibition; at 50.0 µM; stronger effect = higher value
Method in brief: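 Growth inhibition of the yeast strain was measured after compound exposure and expressed relative to vehicle-treated controls. The strain carries defined defects in DNA damage repair.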

Measured: growth inhibition

CCN(CC)CCOC(=O)c1ccc(NC(=O)OCCC(C)OC(=O)Nc2ccc(C(=O)OCCN(CC)CC)cc2)cc1 (stereo unspecified)
inactive: [1] -1.55% | [2] 1.2% | [3] -1.65% | [4] -4.4% | [5] -6.6% | [6] 11.9%

COC(=O)CCOc1ccccc1
inactive: [1] 15.1% | [2] 5.1% | [3] 0.25% | [4] 11.9% | [5] -8.8% | [6] -18.8%

O=NN(CC(=O)O)c1ccc2ccccc2c1
inactive: [1] 2.55% | [2] -7.3% | [3] 13.8% | [4] -39.5% | [5] -14.9% | [6] -2.85%

CSc1nc(N)c(N)c(N)n1
inactive: [1] 0.1% | [2] 2.9% | [3] -2.75% | [4] -21.8% | [5] 11.8% | [6] 14.4%

COC(=O)c1nnn(CCc2c[nH]c3ccccc23)c1C(=O)OC
inactive: [1] -10.8% | [2] 4% | [3] -11.3% | [4] -11.6% | [5] 19.8% | [6] -24.7%

CC(O)C(NC(=O)C(Cc1ccc(O)cc1)NC(=O)OCc1ccccc1)C(=O)O (stereo not drawn) (Cbz-Tyr-Thr-OH; configuration not given here)
inactive: [1] -9.65% | [2] -4.25% | [3] -2.05% | [4] -35.8% | [5] -4.85% | [6] -0.7%

Clc1ccc2nsnc2c1Cl
inactive: [1] -0.1% | [2] -1.25% | [3] -3.75% | [4] -19.4% | [5] 7.8% | [6] 8.1%

CCOC(=O)CCCCCCCCC(=O)Nc1ccc(-n2[nH]c(=O)cc2C)cc1
inactive: [1] -2.6% | [2] -31% | [3] -27.6% | [4] 6.95% | [5] -4.1% | [6] -3.3%

COC(=O)c1nsc(OC)c1Cl
inactive: [1] 22.1% | [2] -11.5% | [3] 15.8% | [4] 8.7% | [5] 23.6% | [6] 50.4%

O=S(=O)(O)c1ccc2cc(O)ccc2c1
inactive: [1] 35.7% | [2] 14.6% | [3] 13.8% | [4] 14.5% | [5] 20.8% | [6] 28.4%

COC(=O)CN(c1ccc(C#N)c2ccccc12)S(=O)(=O)c1ccccc1
inactive: [1] 32.4% | [2] -2.35% | [3] 3.7% | [4] -4.9% | [5] 4.25% | [6] 1.45%

CCN(CC)CCO/N=C1\CC(c2ccc(OC)c(OC)c2)Oc2ccccc21 (stereo unspecified)
inactive: [1] 3.8% | [2] 13.7% | [3] 2.65% | [4] 26.6% | [5] -9.85% | [6] 9.8%

Nc1ccccc1SC1CC(=O)N(c2ccc(I)cc2)C1=O (stereo unspecified)
inactive: [1] -6.8% | [2] -15.7% | [3] -7.5% | [4] 13.8% | [5] 9.55% | [6] 2.35%

CN(Cc1ccccc1)N=NCc1ccccc1
inactive: [1] 15.8% | [2] -15.8% | [3] -20.4% | [4] 3.35% | [5] 3.65% | [6] -9.7%

CC1/C(=N/Nc2ccc([N+](=O)[O-])cc2)CC2C3(C)CCC2(C(C)C(=O)O)C(=O)C13 (stereo unspecified)
inactive: [2] 33.4% | [4] 45.7% | [5] 44.8%
active: [1] 78% | [3] 83.5% | [6] 88.7%

CC(CO)(CO)[N+](=O)[O-]
inactive: [1] 19.2% | [2] 9.65% | [3] -5.85% | [4] -46.5% | [5] 6.25% | [6] 19.9%

O=C1CC2CCC(C1)S2
inactive: [1] -18.1% | [2] -28.6% | [3] -15.4% | [4] 16.1% | [5] -2.95% | [6] -33%

Cc1cc(Cl)ccc1NC(=O)Nc1c(Oc2ccc(Cl)cc2)ccc(Cl)c1S(=O)(=O)O
inactive: [2] 36.8% | [3] 55.5% | [4] 3.85% | [5] -0.75% | [6] 45.9%
active: [1] 76.8%

CC1C[C@]2(C)C(=NCCN)Nc3ccccc3[C@@H]2N(C)c2ccccc21 (stereo partly specified)
inactive: [1] -14.4% | [2] -25.6% | [3] -10.8% | [4] -28.6% | [5] -13.2% | [6] 13.3%

CCC1(C#N)OC1C (stereo unspecified)
inactive: [1] 26.9% | [2] -24.1% | [3] 23.1% | [4] 10.8% | [5] 5.15% | [6] 27.4%

CC(=O)Nc1ccc(/C=N/Nc2ccccc2)cc1
active: [1] 97.9% | [2] 98.8% | [3] 98.5% | [4] 96.6% | [5] 98.5% | [6] 98.7%

COC(=O)c1nc(=S)[nH]c(C(=O)OC)c1C(=O)c1ccc(OC)cc1
inactive: [1] -31.9% | [2] -17.6% | [3] -10.2% | [4] -7.9% | [5] -30.4% | [6] 1.2%

C(#CCN1CCOCC1)CCCN1CCOCC1
inactive: [1] 1.2% | [2] -38.7% | [3] -2.45% | [4] -17.4% | [5] -15.2% | [6] 10.2%

CCCC(=O)c1c(C)cc(C)cc1C
inactive: [1] -6.6% | [2] -19.7% | [3] -24.4% | [4] 9.45% | [5] -7.55% | [6] 11.1%

CCCC(=O)Nc1cccc(C(F)(F)F)c1
inactive: [1] 7.65% | [2] 19.6% | [3] -11.4% | [4] 22.5% | [5] 26.9% | [6] 28.6%

O=[N+]([O-])c1cccc(OCC2CO2)c1 (stereo unspecified)
inactive: [1] 9% | [2] -23.8% | [3] -0.75% | [4] -13.2% | [5] -2.1% | [6] 34.5%

Nc1nnc(CCC(=O)Nc2cccc(C(F)(F)F)c2)n1N
inactive: [1] 4.85% | [2] 5.6% | [3] 7.3% | [4] -27.9% | [5] 9.65% | [6] 1.55%

COc1ccc(Cl)cc1C(O)CN1CCCCC1 (stereo unspecified)
inactive: [1] -8.35% | [2] -11.9% | [3] -11.2% | [4] -37.5% | [5] 0.45% | [6] -6.3%

Cc1cc(O)c(C(C)C)cc1N=O
inactive: [1] 22.2% | [2] -7.25% | [3] 18.5% | [4] 16.6% | [5] -15.6% | [6] 6.35%

N=C(N)C(N=Nc1ccccc1)C(=N)N (stereo unspecified)
inactive: [1] -25.4% | [2] -7.45% | [3] -22.1% | [4] -33.5% | [5] -25.5% | [6] -16%

CSc1sc2ccc(S(=O)(=O)O)cc2[n+]1C
inactive: [1] 24.1% | [2] -6.7% | [3] 15.7% | [4] -4.4% | [5] -1.85% | [6] 9.8%

COc1ccc([N+](=O)[O-])cc1NC(=O)Nc1ccc(F)c([N+](=O)[O-])c1
inactive: [1] 8.6% | [2] 3.4% | [3] -6.3% | [4] 0.2% | [5] -3.8% | [6] 6.3%

CC(C)[Si](C#CC[Si](C(C)C)(C(C)C)C(C)C)(C(C)C)C(C)C
inactive: [1] -13.8% | [2] -6% | [3] -17.4% | [4] -17.6% | [5] -20.3% | [6] -9.35%

CCOc1nc(N)nc(C)c1N=Nc1ccc(O)cc1
inactive: [1] -5.7% | [2] 6.2% | [3] 0.85% | [4] -43% | [5] -2.4% | [6] -0.4%

COc1ccc(-c2c(C(=O)O)cc(O)c3cc(OC)c(OC)cc23)cc1OC
inactive: [1] 6.4% | [2] -2.9% | [3] 5% | [4] 26.4% | [5] 3.3% | [6] -0.75%

Fc1ccc2cc3cccc[n+]3cc2c1
inactive: [1] 27.1% | [2] 7.05% | [3] 32.4% | [4] 14.4% | [5] 10.1% | [6] 2.35%

O/N=C1/CCCCC1NO (stereo unspecified)
inactive: [1] -17.9% | [2] -22.9% | [3] -32.2% | [4] 15.7% | [5] -10.8% | [6] -19.7%

CS(=O)(=O)OCC1NC(=O)C(COS(C)(=O)=O)NC1=O (stereo unspecified)
inactive: [1] -10.4% | [2] 2.8% | [3] -3.15% | [4] 2% | [5] -0.65% | [6] 3.7%

CN1CCCN(C(=O)N(c2ccccc2)c2ccccc2)CC1
inactive: [1] -19.3% | [2] -12.8% | [3] 7.45% | [4] -3.6% | [5] -5.65% | [6] 7.4%

O=[N+]([O-])C1=C(c2ccccc2)SC(Br)=C(c2ccccc2)S1
inactive: [1] -1.2% | [2] 9.7% | [3] 3.2% | [4] -0.6% | [5] 3.35% | [6] 7.65%

CCCCCCCCCCCC(=O)N/N=C/c1ccccc1OC
inactive: [1] -0.65% | [2] 7.25% | [3] -10.3% | [4] -18.8% | [5] 4% | [6] 12.6%
